# The sample as a whole holds a higher share of hits than the screen did.
# miR-122 inh = miR-122 suppressors via Renilla sensor increase, primary screen, cell-based, Huh7 psiCHECK-miR122, Renilla luciferase, single point; 48 h; 340,000 tested, 0.14% active; activation, % at 12.5 µM;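 active = mean activation of 30% or more, with every replicate also reaching 30%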;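 note: 0% = median of neutral control wells and 100% = median of positive control wells; higher luciferase signal means stronger suppression of miR-122 activity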
# An asterisk follows results filed as active.
SMILES,miR-122 inh
COCCNC(=O)C[C@@H]1CC[C@H]2[C@@H](COc3ccc(NC(C)=O)cc3C(=O)N2C)O1,-183.3
Oc1c(Cl)cc(Cl)cc1/C=N/Nc1ncc(Br)cn1,62.2*
CN1C(=O)c2cc(NC(=O)c3cccc(F)c3)ccc2OC[C@@H]2O[C@H](CC(=O)Nc3ccccc3)CC[C@H]21,55.0*
COCC(=O)N(C)C[C@H]1Oc2ncc(C#Cc3ccccc3OC)cc2C(=O)N([C@H](C)CO)C[C@@H]1C,4.1
COc1ccccc1-c1cnc2c(c1)C(=O)N([C@H](C)CO)C[C@@H](C)[C@@H](CN(C)Cc1ccccc1)O2,-2.5
CCOc1ccc(S(=O)(=O)N2CCC(C(N)=O)CC2)c2ccccc12,-90.0
Cc1ccc(S(=O)(=O)N(C)C[C@H]2Oc3cc(C#CC4CCCC4)ccc3S(=O)(=O)N([C@@H](C)CO)C[C@@H]2C)cc1,-62.0
CC(=O)N(C)C[C@@H]1Oc2cc(C#CC3CCCCC3)ccc2S(=O)(=O)N([C@H](C)CO)C[C@H]1C,0.9
C[C@@H]1CN([C@@H](C)CO)C(=O)c2cc(C#Cc3ccccc3F)cnc2O[C@H]1CN(C)C(=O)C1CCOCC1,-2.9
CCC(=O)N(C)C[C@@H]1Oc2cc(C#Cc3cccnc3)ccc2S(=O)(=O)N([C@@H](C)CO)C[C@@H]1C,3.5
CO[C@H]1CN(C)C(=O)c2cc(NC(=O)c3ccc(F)cc3)ccc2OC[C@@H](C)N(C)C[C@H]1C,-3.4
COc1ccc(C(=O)Nc2ccc3c(c2)OC[C@@H](C)N(C)C[C@@H](C)[C@@H](OC)CN(C)C3=O)cc1,-1.2
CCC(=O)N(C)C[C@@H]1Oc2cc(-c3cccc(C#N)c3)ccc2S(=O)(=O)N([C@@H](C)CO)C[C@@H]1C,1.8
COCC(=O)N(C)C[C@H]1Oc2cc(-c3cccc(F)c3)ccc2S(=O)(=O)N([C@H](C)CO)C[C@H]1C,13.7
C/C=C/c1cnc2c(c1)C(=O)N([C@@H](C)CO)C[C@H](C)[C@@H](CN(C)C(=O)Cc1cccnc1)O2,-3.4
Clc1ccc2c(N/N=C/c3ccccc3Br)ccnc2c1,58.8*
COc1cccc(C(=O)Nc2ccc3c(c2)C(=O)N(C)[C@@H]2CC[C@@H](CC(=O)NCc4ccc(F)cc4)O[C@@H]2CO3)c1,36.7*
C[C@H](CO)N1C[C@H](C)[C@H](CN(C)C(=O)c2ccc(F)cc2)Oc2ncc(C3=CCCCC3)cc2C1=O,2.6
CCCNC(=O)N(C)C[C@@H]1Oc2cc(C#CCOC)ccc2S(=O)(=O)N([C@H](C)CO)C[C@@H]1C,0.9
C[C@H](CO)N1C[C@H](C)[C@@H](CN(C)C(=O)c2ccccn2)Oc2ncc(C#Cc3ccccc3)cc2C1=O,1.9
CCCN(C)C[C@@H]1Oc2cc(C#Cc3ccccc3F)ccc2S(=O)(=O)N([C@H](C)CO)C[C@@H]1C,6.1
COc1ccc(CN2CCc3c([nH]c4ccccc34)C2)c(OC)c1C,41.7*
C[C@@H]1CN([C@@H](C)CO)C(=O)c2cc(-c3cccc(F)c3)cnc2O[C@@H]1CN(C)Cc1ccncc1,1.1
COCC#Cc1ccc2c(c1)O[C@@H](CN(C)C(=O)COC)[C@@H](C)CN([C@H](C)CO)S2(=O)=O,0.9
CCCN(C)C[C@@H]1Oc2ncc(-c3cccc(C(F)(F)F)c3)cc2C(=O)N([C@H](C)CO)C[C@@H]1C,10.1
SMILES,miR-122 inh
C[C@@H]1CN([C@H](C)CO)C(=O)c2cc(C#Cc3ccc(F)cc3)cnc2O[C@@H]1CN(C)CC1CCOCC1,2.9
COc1ccc(-c2ccc3c(c2)O[C@H](CN(C)C(=O)Nc2ccccc2F)[C@H](C)CN([C@@H](C)CO)S3(=O)=O)cc1,31.8*
COCC#Cc1cnc2c(c1)C(=O)N([C@H](C)CO)C[C@@H](C)[C@@H](CN(C)C(=O)Cc1cccnc1)O2,6.5
O=S(=O)(Nc1cccc2ncccc12)c1cccs1,-234.4
C[C@H]1CN([C@@H](C)CO)C(=O)c2cc(/C=C/c3ccccc3)cnc2O[C@@H]1CN(C)C(=O)C1CCOCC1,2.1
CNC[C@@H]1Oc2cc(C#CCC3CCCC3)ccc2S(=O)(=O)N([C@@H](C)CO)C[C@@H]1C,2.2
COCC#Cc1ccc2c(c1)O[C@@H](CN(C)C(=O)COC)[C@H](C)CN([C@H](C)CO)S2(=O)=O,2.1
CO[C@H]1CN(C)C(=O)c2cc(NC(=O)Cc3ccccc3)ccc2OC[C@H](C)N(C)C[C@H]1C,-2.9
COCC(=O)N(C)C[C@H]1Oc2cc(C#CC3CC3)ccc2S(=O)(=O)N([C@@H](C)CO)C[C@H]1C,5.0
CCCN(C)C[C@H]1Oc2cc(C#CC3(O)CCCC3)ccc2S(=O)(=O)N([C@H](C)CO)C[C@H]1C,-1.6
CC(C)C#Cc1ccc2c(c1)O[C@H](CN(C)C(=O)CN(C)C)[C@@H](C)CN([C@H](C)CO)S2(=O)=O,-6.8
CO[C@@H]1CN(C)C(=O)c2cc(NC(=O)Cc3ccccc3)ccc2OC[C@@H](C)N(C)C[C@@H]1C,1.8
